Experimental data as given in PubChem BioAssay (NCATS).
A number with no mark means an inactive call. Inconclusive results are not listed. The source made the active and inactive calls. The call rests on the fitted dose curve; in most records, active means well fitted curve in the direction sought with a large enough effect; inconclusive means small, poorly fitted or top-dose-only effect, or another doubt; inactive means no such curve, though single readings can be large; an effect the other way counts as inactive or inconclusive.

Target: Cytochrome P450 2C9 (Homo sapiens) (UniProt P11712)
Sequence (P11712 whole entry, looked up): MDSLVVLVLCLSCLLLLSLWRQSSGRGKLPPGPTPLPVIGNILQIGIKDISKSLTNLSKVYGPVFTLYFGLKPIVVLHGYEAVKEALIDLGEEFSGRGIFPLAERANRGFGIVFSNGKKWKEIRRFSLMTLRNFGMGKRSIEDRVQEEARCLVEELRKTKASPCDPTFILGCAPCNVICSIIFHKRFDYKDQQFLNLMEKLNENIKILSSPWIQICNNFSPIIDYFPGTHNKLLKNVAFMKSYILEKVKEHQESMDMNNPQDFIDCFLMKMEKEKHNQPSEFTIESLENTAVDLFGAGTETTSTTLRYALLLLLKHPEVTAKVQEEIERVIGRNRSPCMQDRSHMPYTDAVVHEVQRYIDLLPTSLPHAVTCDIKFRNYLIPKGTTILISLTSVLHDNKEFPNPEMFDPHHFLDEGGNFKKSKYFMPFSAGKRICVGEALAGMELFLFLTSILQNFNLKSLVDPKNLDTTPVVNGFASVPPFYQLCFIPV
Assay: qHTS Assay for Inhibitors and Substrates of Cytochrome P450 2C9 (AID 883); further: nearly all actives have a fitted effect of over 60% in size; further: potency means the concentration at half of the fitted maximal effect; on activity change, negative = inhibition: on the % scale 0 is the no-effect control and ±100 the full control effect
Conditions: recombinant CYP2C9, luciferin-H luminescence, 60 min; series mostly up to 57.1 µM; activity change, negative = inhibition: at the top concentration
How it was run: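 Human CYP2C9 (10nM) hydroxylated Luciferin-H (100uM, at its KM) to luciferin in 25mM KPO4. Compound was preincubated 10 min at 37C, then NADPH regeneration started a 60 min reaction at 37C. Luminescence was read after detection reagent, normalized to 57uM sulphaphenazole.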

Compound | Potency | activity change, negative = inhibition
COc1cccc(-c2cncnc2NCCc2cnc[nH]2)c1 | 251 nM (active) | 
COc1ccc2[nH]cc(CCNc3ncncc3-c3ccc(C(=O)N(C)C)cc3)c2c1 | 398 nM (active) | 
COc1ccc(CNc2ccnc(-c3cccc(NS(C)(=O)=O)c3)n2)c(OC)c1 |  | 20.5% [at 2.29 µM]

Target: Cytochrome P450 3A4 (Homo sapiens) (UniProt P08684)
Sequence (P08684 whole entry, looked up): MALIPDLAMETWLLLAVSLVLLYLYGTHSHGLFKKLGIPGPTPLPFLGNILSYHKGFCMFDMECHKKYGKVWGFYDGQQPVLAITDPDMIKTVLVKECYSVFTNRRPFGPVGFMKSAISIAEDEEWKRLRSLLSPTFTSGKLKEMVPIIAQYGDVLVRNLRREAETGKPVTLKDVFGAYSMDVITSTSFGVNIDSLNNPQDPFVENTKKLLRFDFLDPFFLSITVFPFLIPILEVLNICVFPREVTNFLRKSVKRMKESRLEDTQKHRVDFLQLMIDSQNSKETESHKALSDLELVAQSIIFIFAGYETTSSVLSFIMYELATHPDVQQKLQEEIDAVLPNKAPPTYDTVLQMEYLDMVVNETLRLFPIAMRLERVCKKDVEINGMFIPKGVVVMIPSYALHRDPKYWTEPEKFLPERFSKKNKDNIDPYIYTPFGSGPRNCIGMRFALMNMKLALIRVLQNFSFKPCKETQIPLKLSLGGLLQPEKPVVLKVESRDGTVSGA
Assay: qHTS Assay for Inhibitors and Substrates of Cytochrome P450 3A4 (AID 884); further: potency means the concentration at half of the fitted maximal effect; nearly all actives have a fitted effect of over 50% in size
Conditions: recombinant CYP3A4, Luciferin-PPXE luminescence; series mostly up to 57.1 µM; activity change, negative = inhibition: at the top concentration
How it was run: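 Luminescent readout of luciferin produced by CYP3A4 (20 nM) dealkylation of Luciferin-PPXE, 25 uM (its KM). NADPH-driven reaction ran 60 min at RT after 10 min compound preincubation; data scaled to 57 uM ketoconazole as 100% inhibition.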

Compound | Potency
c1ccc2c(NC3CC3)nc(-c3ccoc3)nc2c1 | 3980 nM (active)
N#Cc1cccc(-c2cc(-n3ccnc3)ncn2)c1 | 398 nM (active)
COc1cccc(-c2cncnc2NCCc2cnc[nH]2)c1 | 631 nM (active)
COc1cccc(-c2nc(NCc3cnc(C)cn3)c3ccccc3n2)c1 | 2510 nM (active)
COc1ccc2[nH]cc(CCNc3ccnc(-c4ccccc4C)n3)c2c1 | 3160 nM (active)
CC(=O)NCCNc1nc(-c2ccc3c(c2)OCO3)nc2ccccc12 | 3980 nM (active)
N#Cc1cccc(-c2cc(NCc3cccnc3)ncn2)c1 | 2510 nM (active)
c1ccc(Nc2ncncc2-c2ccc3c(c2)OCO3)cc1 | 794 nM (active)
c1ncc(-c2ccc3c(c2)OCO3)c(NCCc2cnc[nH]2)n1 | 794 nM (active)
Fc1ccc(Nc2nc(-c3ccoc3)nc3ccccc23)cc1 | 3980 nM (active)
COc1ccc(CNc2ccnc(-c3cccc(NS(C)(=O)=O)c3)n2)c(OC)c1 | 3980 nM (active)
COc1ccc(CNc2ccnc(-c3ccccc3Cl)n2)c(OC)c1 | 3160 nM (active)
c1ccc(CNc2ncncc2-c2ccoc2)cc1 | 2000 nM (active)
COc1ccc2[nH]cc(CCNc3ccnc(-c4ccoc4)n3)c2c1 | 3160 nM (active)
CN(Cc1ccco1)c1cc(-c2cccnc2)ncn1 | 3160 nM (active)
COc1ccc2[nH]cc(CCNc3ncnc4ccc(-c5c(C)noc5C)cc34)c2c1 | 3160 nM (active)

Target: Cytochrome P450 3A4 (Homo sapiens) (UniProt P08684)
Assay: qHTS Assay for Activators of Cytochrome P450 3A4 (AID 885); further: nearly all actives have a fitted effect of over 65% in size
Conditions: recombinant CYP3A4, Luciferin-PPXE luminescence, 60 min; series mostly up to 57.1 µM; activity change, positive = activation: at the top concentration
How it was run: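 CYP3A4 activity: Luciferin-PPXE O-dealkylation, 25uM substrate, 200mM KPO4, RT throughout. Read-out is luciferase luminescence; higher values reflect activation.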

Compound | activity change, positive = activation [%]
Cc1ccccc1-c1nccc(-n2ccnc2)n1 | -89
CN(C)Cc1ccccc1-c1nccc(NC2CC2)n1 | -83.8
c1ccc2c(NC3CC3)nc(-c3ccoc3)nc2c1 | -81.9
N#Cc1cccc(-c2cc(-n3ccnc3)ncn2)c1 | -70.8
CN(C)C(=O)c1ccc(-c2ccc3ncnc(Nc4ccccc4)c3c2)cc1 | -46
COc1cccc(-c2cncnc2NCCc2cnc[nH]2)c1 | -95.6
COc1cccc(-c2nc(NCc3cnc(C)cn3)c3ccccc3n2)c1 | -91.2
c1cncc(-c2ccc3ncnc(N4CCNCC4)c3c2)c1 | -87.8
CN(C)C(=O)c1ccc(-c2cncnc2NCCN2CCOCC2)cc1 | -89.6
COc1ccc2[nH]cc(CCNc3ccnc(-c4ccccc4C)n3)c2c1 | -85.6
CC(=O)NCCNc1nc(-c2ccc3c(c2)OCO3)nc2ccccc12 | -118
c1csc(CNc2nc(-c3ccc4c(c3)OCO4)nc3ccccc23)c1 | -88.9
N#Cc1cccc(-c2cc(NCc3cccnc3)ncn2)c1 | -82.2
c1ccc(Nc2ncncc2-c2ccc3c(c2)OCO3)cc1 | -87.6
COc1ccc2[nH]cc(CCNc3ncncc3-c3ccc(C(=O)N(C)C)cc3)c2c1 | -90.9
c1ncc(-c2ccc3c(c2)OCO3)c(NCCc2cnc[nH]2)n1 | -88.1
Fc1ccc(Nc2nc(-c3ccoc3)nc3ccccc23)cc1 | -80.6
COc1ccc(CNc2ccnc(-c3cccc(NS(C)(=O)=O)c3)n2)c(OC)c1 | -88.6
COc1ccc(CNc2ccnc(-c3ccccc3Cl)n2)c(OC)c1 | -84.2
c1ccc(CNc2ncncc2-c2ccoc2)cc1 | -99.7
COc1ccc2[nH]cc(CCNc3ccnc(-c4ccoc4)n3)c2c1 | -88.9
Clc1ccccc1-c1nc(NCCN2CCOCC2)c2ccccc2n1 | -103
COCCNc1nc(-c2ccccc2C(F)(F)F)nc2ccccc12 | -67.8
CN(Cc1ccco1)c1cc(-c2cccnc2)ncn1 | -72.5
COc1ccc2[nH]cc(CCNc3ncnc4ccc(-c5c(C)noc5C)cc34)c2c1 | -91.8
CCNc1ncc2nc(-c3ccccc3)c(=O)n(Cc3cccc(OC)c3)c2n1 | -60.9
COCCNc1ccnc(-c2c(C)noc2C)n1 | -38.7
CN(C)C(=O)c1ccc(-c2nccc(-n3ccnc3)n2)cc1 | -58.1
